Assay outcomes as filed in PubChem BioAssay.
Tb PYK inh – qHTS of Trypanosoma Brucei Inhibitors | pyruvate kinase (Trypanosoma brucei), Q57TT1 | TbPYK enzyme, Kinase-Glo Plus ATP luminescence, 45 min | Potency, µM (highest dose often 76.8 µM), for inactives: top-dose activity, negative = inhibition, most hits filed as inhibitors | actives 0.12% (n = 410,000) | AID 624173, 2012; note: potency is the fitted concentration of half-maximal effect; % is set by controls: 0 for no effect and ±100 for the full control effect; nearly all actives have a fitted effect of over 50% in size
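T. brucei PYK with substrate was exposed to pin-transferred compounds across a concentration series, then started with 130 uM ADP (final). After 45 min at room temperature, Kinase-Glo Plus luminescence was read, normalized and curve-fitted.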
CHX counter – Cycloheximide Counterscreen for Small Molecule Inhibitors of Shiga Toxin. cell reporter, cycloheximide protein synthesis inhibition counterscreen. AID 2314, 2010. actives 12% (n = 300,000). max response, %; in the data active = max response mostly above about 13%, no sharp cut-off; inactive = mostly below about 14%; note: read at 38.3 µM for the half of the compounds with a filed dose; 0% is about no effect
FBPA Giardia inh – qHTS Assay for Inhibitors of Fructose-1,6-bisphosphate Aldolase from Giardia Lamblia | A8B2U2 | purified Giardia FBPA | Potency, µM (doses to about 59.6 µM), without a hit: at the highest dose activity, negative = inhibition, most hits filed as inhibitors | actives 0.71% (n = 290,000) | AID 2451, 2010; note: potency is the fitted concentration of half-maximal effect; % is set by controls: 0 for no effect and ±100 for the full control effect; nearly all actives have a fitted effect of over 55% in size
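40 nM FBPA preincubated 10 min at RT with compound (up to 57.5 uM final), then substrate plus GAPDH/TPI/NAD/arsenate coupling and diaphorase/resazurin added. Fluorescence read after 20 min at RT, 525/598 nm.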
LmPK inhibitor – qHTS Assay for Inhibitors of Leishmania Mexicana Pyruvate Kinase (LmPK); purified LmPK, Kinase-Glo ATP luminescence, 1 h; Potency, µM (doses to about 57.5 µM), for inactives: at the top dose activity change, negative = inhibition, actives largely listed as inhibitors; actives 0.37% (n = 290,000); AID 1721, 2009; note: potency is the fitted concentration of half-maximal effect; % is set by controls: 0 for no effect and ±100 for the full control effect
Target sequence (Q27686 whole entry, looked up): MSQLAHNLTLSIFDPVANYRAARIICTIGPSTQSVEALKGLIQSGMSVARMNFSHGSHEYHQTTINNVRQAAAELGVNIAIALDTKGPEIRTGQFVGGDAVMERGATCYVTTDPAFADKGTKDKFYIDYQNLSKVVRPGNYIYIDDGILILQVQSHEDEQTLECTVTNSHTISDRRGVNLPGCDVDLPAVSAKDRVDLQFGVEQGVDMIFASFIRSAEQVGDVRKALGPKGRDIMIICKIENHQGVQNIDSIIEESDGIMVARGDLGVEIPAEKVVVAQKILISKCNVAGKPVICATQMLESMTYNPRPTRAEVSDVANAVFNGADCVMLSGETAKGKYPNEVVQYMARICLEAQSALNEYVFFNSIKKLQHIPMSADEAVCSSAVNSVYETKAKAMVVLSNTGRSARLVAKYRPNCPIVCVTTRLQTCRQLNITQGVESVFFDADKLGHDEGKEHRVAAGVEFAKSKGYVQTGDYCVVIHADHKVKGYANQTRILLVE
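Kinase-Glo luminescence read after 1 h RT reaction of 0.1 nM LmPK with 0.5 mM PEP and 0.1 mM ADP. Activity scaled between uninhibited and enzyme-free controls.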
Sm TGR inh – qHTS Assay for the Inhibitors of Schistosoma Mansoni Peroxiredoxins | Schistosoma mansoni thioredoxin glutathione reductase (TGR), Q962Y6 | purified TGR, DTNB reduction, TNB absorbance 405 nm | Potency, µM (doses to about 114 µM), for the others: top-dose activity change, negative = inhibition, most hits filed as inhibitors | actives 3% (n = 360,000) | AID 485364, 2010; note: potency is the fitted concentration of half-maximal effect; % is set by controls: 0 for no effect and ±100 for the full control effect; nearly all actives have a fitted effect of over 60% in size
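Kinetic colorimetric format: TGR-catalysed, NADPH-driven DTNB reduction monitored via TNB absorbance. Enzyme dispensed at 20 nM; compound exposure 15 min at room temperature before reaction start.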
Shiga inhibitor – A qHTS for Small Molecule Inhibitors of Shiga Toxin; Vero cells, Shiga toxin protein synthesis inhibition reporter; inhibition, % at 38.7 µM; actives 9.2% (n = 290,000); AID 2315, 2010; in the data active = inhibition mostly above about 28%, no sharp cut-off; inactive = mostly below about 43%; note: 0% is about no effect
* hit, by the source's call; ? = inconclusive; / = not tested or not shown. This excerpt belongs to a sample that is enriched for hits. Unless noted, calls come from the whole dose curve; as a rule, active = well fitted curve in the direction sought with a large enough effect; inconclusive = small, poorly fitted or top-dose-only effect, or another doubt; inactive = no such curve, though single readings can be large; an effect the other way counts as inactive or inconclusive.

SMILES	Tb PYK inh	CHX counter	FBPA Giardia inh	LmPK inhibitor	Sm TGR inh	Shiga inhibitor
COC(=O)C1=CO[C@@H](C)[C@H]2CN3CCc4c([nH]c5ccccc45)[C@@H]3C[C@H]12	0%	/	?	/	-5%	/
O=C(c1ccc(Cl)s1)N1CCCC1	-13%	16	2%	2%	3%	-9
CC(=O)c1cccc(S(=O)(=O)NCC(C)(C)N2CCOCC2)c1	0%	-4	-24%	-4%	40µM*	-11
COc1ccccc1C(=O)Nc1ccc(Cc2ccncc2)cc1	5%	13*	-7%	2%	-31%	-3
CC(=O)Nc1ccc(CN2CCCN(C)CC2)cc1	0%	0	?	-4%	-26%	-8
CC(C)(C)c1ccc(C(=O)Nc2cnccn2)cc1	3%	27*	-9%	-16%	8%	41*
CC(=O)Nc1ccc(C(=O)NNC(=O)c2cccs2)cc1	1%	8	5%	-1%	-21%	-12
CC(=O)Cn1ncc(N2CCOCC2)c(Cl)c1=O	-2%	7	2%	1%	6%	-4
Cc1ccc(Nc2sc(C(=O)c3ccccc3)c(N)c2C(N)=O)cc1	-16%	/	/	/	50µM*	/
C/C(=N/NC(=O)CNC(=O)CCc1ccccc1)c1ccc(Cl)cc1	-5%	7.1*	3%	0%	12%	20
CCCCCn1ncc2c3sc(C)cc3n(C)c2c1=O	/	32*	/	/	/	91*
O=C(Nc1ccccc1F)c1ccc2ncsc2c1	-23%	61*	8%	-10%	0%	149*
COc1cc(C)nn1-c1ccc(Cl)cc1	1%	-3	0%	-5%	13%	-4
Cc1ccc(C)n1-c1ccc(C(=O)NCc2ccncc2)cc1	0%	3	-1%	4%	22µM*	0
CCN1C(C)=C(C(=O)OC(C)C)C(c2ccccc2Cl)C(C(=O)O)=C1C(=O)O (stereo not drawn)	/	-7	0%	/	/	-10
COc1ccc(NC(C)C(=O)Nc2cccc(S(=O)(=O)N3CCOCC3)c2)cc1OC (stereo not drawn)	-6%	/	/	/	/	/
O=C1c2ccccc2C(Nc2ccc(Cl)cn2)N1c1ccccn1 (stereo not drawn)	-8%	0	-7%	0%	-5%	3
COC(=O)c1ccc(-c2nc3cc(Cl)c(N)cc3s2)cc1	-27%	48*	?	?	1%	106*
O=C(N/N=C/c1ccco1)c1ccc(NC(=O)c2ccccc2Cl)cc1	-3%	3	0%	3%	-11%	-8
CC1=Nc2cc([N+](=O)[O-])ccc2NC(C)(C)C1	-3%	62*	-27%	-1%	?	115*
Cc1ccc(C)c2sc(NC(=O)c3ccc(N4C(=O)CCC4=O)cc3)nc12	7%	-2	1%	1%	-6%	-11
Nc1nc2c(nnn2Cc2ccc(Cl)c(Cl)c2)c(=O)[nH]1	2%	/	/	/	/	/
O=C(CSc1nnc(SCc2ccccc2)s1)N/N=C/C=C/c1ccccc1[N+](=O)[O-]	13%	5	3%	-1%	6%	-7
O=C(CSc1nnc(-c2ccncc2)n1Cc1ccco1)Nc1ccccc1F	0%	-1	9%	-2%	50µM*	8
CC1CCN(c2cc(N(C)CCO)c([N+](=O)[O-])c3nonc23)CC1	0%	6	-8%	7%	45µM*	23
CCOc1ccc(CNC(=S)NCc2ccc(OCC)cc2)cc1	-2%	11*	5%	-3%	-1%	9
Cc1ccc(S(=O)(=O)CCc2nnc(NC(=O)CCl)s2)cc1C	1%	2	-3%	5%	5µM*	7
